± gives the standard deviation of the averaged measurements. Whole data set: some 25,000 sequences, median “ln(normalized median fluorescence intensity)” near 7.9, cut for the highest 2% near 11. The sample as a whole holds a higher share of the highest values than the screen did.

This assay concerns PfAP2-I AP2 domain 3 (GST-tagged). As to the kind of experiment: gcPBM binding intensity (ln(normalized median fluorescence intensity)); higher = stronger DNA binding. The gist of the method:
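Binding of GST-tagged P. falciparum DNA-binding domains, expressed in E. coli and used at about 25 μg on average, was carried out for 1 h in 1× PBS containing 1% milk, 0.2 mg/ml BSA, 0.5% salmon testes DNA and 0.03% Triton X-100. The target was an Agilent 4 × 180k array of primer-extended double-stranded 36-bp intergenic genomic probes plus negative controls, read with Alexa488 anti-GST antibody at 488 nm. Binding intensity is the highest Masliner-normalised natural-log median intensity across replicate spots of either probe orientation.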
As for “AATTTATTAAAAAAATGTACTTATTTTTTTGTATAA [XGTACX_site5844]”, the “gcPBM binding intensity (ln)” value is 7.61 ± 0.11.

As to “CATATTATATTCTGCTTACACACATATATATATATA [CACACA_site3059]”, the “gcPBM binding intensity (ln)” value was 9.36 ± 0.29.

Regarding “AAAATTATCGTTATATGTACGCATCTTAATACGTAT [XGTACX_site4063]”, the “gcPBM binding intensity (ln)” value stood at 7.79 ± 0.4.

“TATAATATATGTATATGTACTTATGTTGAGAAACAT [XGTACX_site2117]”: the “gcPBM binding intensity (ln)” value is 7.72 ± 0.59.

As for “GGAAATTTCAATATTTGTACATATATATATATATAT [XGTACX_site3222]”, the “gcPBM binding intensity (ln)” value was determined as 9.56 ± 0.6.

Regarding “CTATTATAATATTTTACACACCATGTAAAATATATA [CACACA_site3206]”, the “gcPBM binding intensity (ln)” value was found to be 7.75 ± 0.39.

In the case of AGAATTAAAATAAAGGTGCATTTTTTTGTTTCATGT, the “gcPBM binding intensity (ln)” value came to 9.94 ± 0.23.

“TAATTTCTTAGGTATTGTACAAATATTATATGATAT [XGTACX_site256]”: the “gcPBM binding intensity (ln)” value stood at 7.55 ± 0.59.

Regarding “TATTATATAATAAAAATTATTATTATTTGTATAAAT [CACACA_negctrl_site195]”, the “gcPBM binding intensity (ln)” value came out at 7.21 ± 0.42.

With “TTTATCAAAATAAATGCACACAAATTGCACATATCT [CACACA_site8281]”, the “gcPBM binding intensity (ln)” value worked out at 10.31 ± 0.035.

For “AAGGGTTATAAAAATTGTACTTTTTTTATTTTTTTT [XGTACX_site1313]”, the “gcPBM binding intensity (ln)” value came out at 7.72 ± 0.56.

Turning to “TTGTTTGATATCTTTGTCACGAAAAAAATATATATA [GTGCAC_negctrl_site54]”, the “gcPBM binding intensity (ln)” value was found to be 7.83 ± 0.64.

Regarding “CTGAAATTAACAAAAGTGCATAAAAATAAAAAATAT [GTGCAC_site9652]”, the “gcPBM binding intensity (ln)” value was 10.8 ± 0.38.

For the sequence “AAATTTATATAATATTGTACATTAAAAATTATATAT [XGTACX_site8009]”, the “gcPBM binding intensity (ln)” value is 7.73 ± 0.3.

“ATAGAACTATATTGCACACATAATATATATATATAT [CACACA_site3189]”: the “gcPBM binding intensity (ln)” value was 10.5 ± 0.52.

Turning to “GCCATTAATTTATACACACACATTATAACTTTTTAT [CACACA_site6492]”, the “gcPBM binding intensity (ln)” value amounted to 8.29 ± 0.49.

On to “TGTAATTGTTTAAAGGGTACATATATCAGATGTCTT [XGTACX_site5877]”, for which the “gcPBM binding intensity (ln)” value worked out at 7.62 ± 0.54.

Take “CTAGGTATGCTTTAAACATGCAAAAATACAAATTAC [TGCATGCA_site239]”: the “gcPBM binding intensity (ln)” value was 7.97 ± 0.76.

Take GTATATCATTTTGGGGTGCTTAAAAATAATGAATAC: the “gcPBM binding intensity (ln)” value was found to be 10.4 ± 0.46.

For “TAGTTCTTTTAATTTAGTATTATACAATATTGGAAA [CACACA_negctrl_site521]”, the “gcPBM binding intensity (ln)” value turned out to be 7.49 ± 0.47.

Turning to “ATTCAATATATATACACACACACTTTTAATAATTAA [CACACA_site3770]”, the “gcPBM binding intensity (ln)” value came out at 8.1 ± 0.43.

With “TTTTTTATTTTGTGCACACACATAAAAATATATATA [CACACA_site761]”, the “gcPBM binding intensity (ln)” value was 11.2 ± 0.31.

Take “AAGAAAGACATTACGTGTACCAAACAACCTACCAAC [XGTACX_site4219]”: the “gcPBM binding intensity (ln)” value is 8.22 ± 0.25.

As for “TTTTTTTTTTTTTTTGTGCACAATTATTTCAATTTT [GTGCAC_site9884]”, the “gcPBM binding intensity (ln)” value is 10.9 ± 0.79.

For the sequence “GATAGACACGTGCACACATGCAATACTTTATTCAGT [TGCATGCA_site778]”, the “gcPBM binding intensity (ln)” value came to 10.1 ± 0.32.

For the sequence “AACAAACAAATAGTTTATTTTGATTTTTTTAAAAAT [CACACA_negctrl_site693]”, the “gcPBM binding intensity (ln)” value was determined as 7.36 ± 0.65.

Consider “AATCACAACGAACACACACACAAAAAAAAAAAAAAA [CACACA_site6790]”, for which the “gcPBM binding intensity (ln)” value was determined as 7.96 ± 0.54.

In the case of “AATTAACCCTAATTTTGTACATATTCCTTTTCTCAT [XGTACX_site46]”, the “gcPBM binding intensity (ln)” value stood at 7.92 ± 1.

“TATGATGATGAATAACGTACAAAAAAATTAATCACC [XGTACX_site6794]”: the “gcPBM binding intensity (ln)” value is 8.16 ± 0.49.

Consider “TTGTATTCATATGGTTGTACATATTAAAAGTTCTAA [XGTACX_site7255]”, for which the “gcPBM binding intensity (ln)” value worked out at 7.73 ± 0.31.

As to “TATATTATTATATATTGTACTTTTTATATTTGCATT [XGTACX_site2978]”, the “gcPBM binding intensity (ln)” value was 7.72 ± 0.49.

For the sequence “ATTTAATTTTCATGATGTACTATAGTTTAATGCACA [XGTACX_site1624]”, the “gcPBM binding intensity (ln)” value turned out to be 11.6 ± 1.1.

Take “TATATATGTGTATAGAGTACACGTTTTTTTTAATAT [XGTACX_site3128]”: the “gcPBM binding intensity (ln)” value was 7.71 ± 0.38.

Turning to “GGTTACATTTTATTTTGTACATAAAAATTTTTATTT [XGTACX_site218]”, the “gcPBM binding intensity (ln)” value is 8.15 ± 0.53.

Regarding “ATGGTGCAACATTATGCACACCGTTAAATAACTAAT [CACACA_site9280]”, the “gcPBM binding intensity (ln)” value was 11.5 ± 0.7.

For “AAAAAAAATATACATACATGCATACATAAGTTTCTA [TGCATGCA_site998]”, the “gcPBM binding intensity (ln)” value was determined as 7.55 ± 0.73.

Consider “TTAAAAAACTATAATACACACCAAAAATATGCACAT [CACACA_site7079]”, for which the “gcPBM binding intensity (ln)” value was 9.44 ± 0.7.

Regarding “ATATTTTATTTAATTACACACAATATTGCAATTTGT [CACACA_site669]”, the “gcPBM binding intensity (ln)” value came out at 8.35 ± 0.53.

Consider “TTTTTACTATAAGGGGAAAAAAAAAAAAATAATATA [XGTACX_negctrl_site279]”, for which the “gcPBM binding intensity (ln)” value turned out to be 7.78 ± 0.28.

In the case of “AAATCAAACTTTGGTGTGCACAAATATATACATATA [GTGCAC_site9986]”, the “gcPBM binding intensity (ln)” value stood at 10.545 ± 0.007.

Take “AATATACATAACAAGGTGCAAAAAATATTGTTCATA [GTGCAC_site9499]”: the “gcPBM binding intensity (ln)” value turned out to be 10.4 ± 0.26.

“ATATGTAGAAGTAATGCACACATATGTATATATATA [CACACA_site8796]”: the “gcPBM binding intensity (ln)” value was 10.8 ± 0.48.

On to “AAGGATATAACATACACACACACACGGATATAAATA [CACACA_site7867]”, for which the “gcPBM binding intensity (ln)” value was determined as 7.91 ± 0.6.

“ATCAAAAATATAAAAAATATAAACAATTTATTATCA [CACACA_negctrl_site768]”: the “gcPBM binding intensity (ln)” value was found to be 7.32 ± 0.47.

As for “AAAAAAAAAAAATTATGTACATATTATATATAATGG [XGTACX_site2885]”, the “gcPBM binding intensity (ln)” value is 7.77 ± 0.45.

“TATATATATATGTGCACACATAAAGATATTATTTTT [CACACA_site3733]”: the “gcPBM binding intensity (ln)” value turned out to be 10.2 ± 0.042.

With TAGATTATTATACTAGTGCAAATTATTTAAGAAAAA, the “gcPBM binding intensity (ln)” value came out at 10 ± 0.34.

For AAAAAAATTACGCAAGTGCATATAATTTAACAAAAA, the “gcPBM binding intensity (ln)” value is 9.625 ± 0.007.

For the sequence AAATAGTTGTTAAAGGTGCACAATATGGATATAAGA, the “gcPBM binding intensity (ln)” value amounted to 11.5 ± 0.38.

For the sequence TTCTATTTTTTAAAAGTGCATATTATAAATATATAT, the “gcPBM binding intensity (ln)” value worked out at 9.63 ± 0.11.

Turning to TTTTAAGGTGTGAAGGTGCAAAAAGGTAAATAGGAA, the “gcPBM binding intensity (ln)” value was found to be 11.2 ± 0.56.

Take “GGGAAACGATTTAATACACACACGTATTATATATAT [CACACA_site1160]”: the “gcPBM binding intensity (ln)” value stood at 8.48 ± 0.59.

For the sequence “TATAATTTAAAATACACACACATATATATAATATAT [CACACA_site2000]”, the “gcPBM binding intensity (ln)” value stood at 7.71 ± 0.47.

In the case of “TTAAAAAAGTAATTAACACACAATAATGTAATGCAT [CACACA_site4176]”, the “gcPBM binding intensity (ln)” value worked out at 8.18 ± 0.55.

Turning to “AAAATTTAATATAATGCACACATAAAACAAAAACAA [CACACA_site8071]”, the “gcPBM binding intensity (ln)” value was 10.9 ± 0.64.

Consider “CATTTATATAAAAGAACACACATATAAAATATTATT [CACACA_site3601]”, for which the “gcPBM binding intensity (ln)” value was 7.66 ± 0.52.

“AAAATTAAAAATAACACACACATATTTATATTTATA [CACACA_site7329]”: the “gcPBM binding intensity (ln)” value is 7.59 ± 0.4.

For the sequence “TTTATTTTTATTTTTGTGCACGGGATTAAATAAAAG [GTGCAC_site9842]”, the “gcPBM binding intensity (ln)” value worked out at 11.22 ± 0.092.

On to “TTTAATTTGATAGACACATGCACACGTGCAATACTT [TGCATGCA_site777]”, for which the “gcPBM binding intensity (ln)” value was determined as 10.95 ± 0.021.

Values taken from the supplement of paper PMC11417369.
